Assay outcomes: PubChem BioAssay, NMMLSC
A selection: hits, their analogues and other compounds. The true share with any hit is near 1.2%.
RGS16-Gao – modulates binding between human RGS16 and Galphao; binding response (% of control), % at 10 µM; 220,000 compounds, 0.38% hits; bead-based flow cytometry RGS16-Galphao binding, fluorescence; actives lie on both sides; O15492+P09471;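 further: Galphao activated by GDP with aluminum fluoride before binding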
RGS8-Gao reg – modulates binding of RGS8 to human Galphao; multiplexed bead flow cytometry; actives lie on both sides; response (percent of control binding), % at 10 µM; 220,000 compounds, 0.34% hits; P09471; AID 1423; in the data active means response below about 60% or above about 140%; inactive means in between;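 further: Galphao activated as the GDP aluminium fluoride complex binding bead-coupled RGS8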
Target sequence (P09471 whole entry, looked up): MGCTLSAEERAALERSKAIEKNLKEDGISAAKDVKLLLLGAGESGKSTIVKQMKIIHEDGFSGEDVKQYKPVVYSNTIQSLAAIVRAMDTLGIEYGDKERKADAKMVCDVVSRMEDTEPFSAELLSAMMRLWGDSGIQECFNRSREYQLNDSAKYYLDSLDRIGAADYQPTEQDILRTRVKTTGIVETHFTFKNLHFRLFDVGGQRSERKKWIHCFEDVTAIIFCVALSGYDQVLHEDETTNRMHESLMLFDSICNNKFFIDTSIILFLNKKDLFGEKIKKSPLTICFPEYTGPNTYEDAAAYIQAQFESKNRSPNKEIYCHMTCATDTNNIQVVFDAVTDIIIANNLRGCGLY
GSH fluor – compound fluoresces at 488/530 nm on GSH beads; fluorescence (KMESF) at 10 µM; 190,000 compounds, 0.25% hits; GSH beads flow cytometry, compound fluorescence 488/530 nm; active compounds read high; AID 1776; in the data active means fluorescence above about 89;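 further: glutathione beads carrying GST-tagged Bcl family fusion proteins plus one bare bead set; values are compound well signal with DMSO vehicle wells as background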
RGS7-Gao reg – human RGS7-Galphao interaction regulation | binding response (% of control), % at 10 µM | Multiplexed bead flow cytometry, RGS7-Galphao binding; actives lie on both sides | AID 1439 | P09471 | 220,000 compounds, 0.35% hits; in the data active means binding response below about 49% or above about 150%; inconclusive means no clear call, values can overlap the other calls; inactive means in between;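 further: fluorescent Galphao held in activated GDP-AlF4 state binding bead-coupled RGS7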
Avidin bead fluor – compound fluoresces at 488/530 nm on avidin beads | compound fluorescence 488/530 nm, flow cytometry; active compounds read high | fluorescence (KMESF) at 10 µM | 220,000 compounds, 0.38% hits | AID 1775; in the data active means fluorescence above about 47
RGS4-Gao reg – human RGS4-Galphao interaction regulation. P09471. Multiplexed bead flow cytometry, RGS4-Galphao binding; actives lie on both sides. binding response (% of control), % at 10 µM. 220,000 compounds, 0.33% hits. AID 1415; in the data active means binding response below about 49% or above about 150%; inactive means in between;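 further: fluorescent Galphao activated with aluminum fluoride binding bead-coupled RGS4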
RGS4-Gao HTS – RGS4-Galphao interaction regulator (human) | shares compounds with RGS16-Gao | multiplexed bead flow cytometry, RGS–Galpha-o binding | RGS4–Galpha-o binding response, % at 10 µM | 1,600 compounds, 99% hits | AID 1504;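 further: fluorescently labeled Galpha-o bound to GDP with aluminium fluoride binding biotinylated RGS beads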
Biotin-avidin – interferes with biotinylated probe binding to avidin beads; inhibition, % at 10 µM; 1,700 tested, under 10 active; AID 1783; streptavidin beads, fluorescein-biotin binding, flow cytometry; shares compounds with RGS16-Gao;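 active means inhibition above 50%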;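 further: median green fluorescence of gated singlet beads compared with DMSO control wells; 0% = DMSO wells and 100% = complete loss of bead fluorescence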
RGS8-Gao confirm – confirmation of regulators of human RGS8-Galphao interaction; shares compounds with RGS16-Gao; bead-based flow cytometry RGS8-Galphao binding, fluorescence; actives lie on both sides; binding response (% of control), % at 10 µM; 1,700 compounds, 3% hits; AID 1836; in the data active means binding response below about 72% or above about 130%; inactive means in between;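 further: Galphao activated as GDP AlF4 complex before binding bead RGS8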
RGS7-Gao single – RGS7-Galphao interaction regulation, single point confirmation | shares compounds with RGS16-Gao | bead-based flow cytometry RGS7-Galphao binding; actives lie on both sides | response (percent of control binding), % at 10 µM | 1,700 compounds, 7.8% hits | AID 1837; in the data active means response below about 75% or above about 130%; inactive means in between;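 further: fluorescent Galphao activated with GDP and aluminum fluoride binding bead-coupled RGS7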
RGS16-Gao conf – confirmation of regulators of human RGS16-Galphao interaction | shares compounds with RGS16-Gao | bead-based flow cytometry, RGS16-Galphao binding; actives lie on both sides | response (% of control binding), % at 10 µM | 1,700 compounds, 4% hits; in the data active means response below about 74% or above about 130%; inactive means in between;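 further: Galphao activated as the GDP aluminium fluoride complex binding bead-coupled RGS16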
RGS4-Gao single – confirmation of regulators of human RGS4-Galphao interaction; AID 1840; RGS4-Galphao binding, multiplexed bead flow cytometry; actives lie on both sides; shares compounds with RGS16-Gao; binding response (% of control), % at 10 µM; 1,700 compounds, 4% hits; in the data active means binding response below about 74% or above about 130%; inactive means in between
RGS19-Gao conf – confirmation of regulators of human RGS19-Galphao interaction; shares compounds with RGS16-Gao; bead-based flow cytometry RGS19-Galphao binding; actives lie on both sides; response (percent of control binding), % at 10 µM; 1,700 compounds, 5% hits; AID 1841; in the data active means response below about 50% or above about 160%; inactive means in between;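 further: 100% = no compound control and 0% = blank background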
Target sequence (P09471 whole entry, looked up): as above
Target sequence (P49795 whole entry, looked up): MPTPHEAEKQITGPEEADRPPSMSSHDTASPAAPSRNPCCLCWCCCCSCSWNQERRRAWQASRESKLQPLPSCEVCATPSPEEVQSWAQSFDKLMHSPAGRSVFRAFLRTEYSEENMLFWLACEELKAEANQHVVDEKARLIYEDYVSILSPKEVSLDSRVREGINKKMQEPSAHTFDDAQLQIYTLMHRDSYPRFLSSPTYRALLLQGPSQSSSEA
The depositor's hits bear a star; ? = inconclusive; / = no result given; [ ] = remark or other dose. Unless noted, how the calls were made is not given here.

SMILES	RGS16-Gao	RGS8-Gao reg	GSH fluor	RGS7-Gao reg	Avidin bead fluor	RGS4-Gao reg	others
O=c1[nH]c(=O)n(C2CCCCC2)c(O)c1C1NCCc2ccccc21 (configuration not stated)	100.4	102.6	261*	101.5	6	105.8
Cc1ccc(OCC(=O)N2CCN(Cc3cccnc3)CC2)cc1	104.0	100.6	11	?	9	101.4
Cc1cc(/C=C2\C(=O)NC(=O)N(Cc3ccccc3)C2=O)c(C)n1-c1ccc(Cl)c(C(=O)O)c1	84.2	89.3	6	87.5	1	96.8
CCCCCn1c(=O)c(C(=O)Nc2nc(CC(=O)OCC)cs2)c(O)c2ccccc21	103.0	103.2	96*	102.2	22	101.5
Cc1cccc(OP(=O)(NCc2ccccc2)Oc2cccc(C)c2)c1	101.8	99.5	21	100.2	13	100.2
CC(Cc1ccccc1)NCC(=O)Nc1cc(N(C)C)nc2ccccc12 (configuration not stated)	97.5	97.2	/	?	12	95.0
CC1Oc2cc3c(-c4c(O)cc(O)c5c(O)c6c(cc45)OC(C)C(C)C6=O)c(O)cc(O)c3c(O)c2C(=O)C1C (configuration not stated)	15.0*	36.3*	/	?	0	13.7*
Cc1ccc(Cc2c(C)nc3nc(SCC(=O)N4CCC5(CC4)OCCO5)nn3c2C)cc1	101.9	99.8	9	97.8	8	98.4
CCOP(=O)(OCC)C(O)c1ccccc1 (configuration not stated)	101.4	103.7	/	?	4	107.5
Cc1nn(-c2ccccc2)c(Cl)c1C1C(C#N)=C(N)Oc2c1c(=O)oc1ccccc21 (configuration not stated)	102.2	101.2	33	99.6	14	100.5
Cc1cc(OC(=O)c2cccs2)c2c3c(c(=O)oc2c1)CCCC3	99.7	101.1	13	98.1	12	100.4
O=C(Cn1cc(C(=O)c2ccccc2)c2ccccc21)NCc1ccco1	111.2	105.4	20	107.9	50*	102.6
O=C(NC12CC3CC(CC(C3)C1)C2)OC1CN2CCC1CC2 (configuration not stated)	127.7	101.3	/	?	10	166.7*[activator]	Biotin-avidin=1.0;RGS8-Gao confirm=99.7;RGS7-Gao single=102.2;RGS16-Gao conf=98.7;RGS4-Gao single=100.4;RGS19-Gao conf=99.6
COc1ccc(NP(=O)(Nc2ccc(OC)cc2)Oc2ccccc2)cc1	105.6	98.0	15	104.0	23	99.8
O=P(Nc1ccccc1)(Nc1ccccc1)Oc1ccccc1	10.5*	62.3	30	81.2	5	80.5	RGS4-Gao HTS=80.5*;Biotin-avidin=0.4;RGS8-Gao confirm=99.4;RGS7-Gao single=105.9;RGS16-Gao conf=102.5;RGS4-Gao single=104.8;RGS19-Gao conf=105.5
CC(C)(C)c1nc(NCc2ccc3c(c2)OCO3)c2nnn(Cc3ccccc3Cl)c2n1	103.8	100.0	141*	101.6	4	100.9
NNc1n[nH]c(=S)n1N	144.4	104.1	/	?	88*	143.9
O=C1NC(=O)C2(Cc3ccccc3N3CCCC32)C(=O)N1c1ccccc1 (configuration not stated)	99.7	99.2	23	110.7	54*	98.6
O=C(NCCO)c1nsnc1NCCCl	99.2	99.7	13	93.9	9	101.6
O=c1[nH]c(=S)n(Cc2ccco2)c(O)c1C=NCc1cccs1	/	/	40	/	/	/	Biotin-avidin=-1.1;RGS8-Gao confirm=87.1;RGS7-Gao single=53.3*;RGS16-Gao conf=73.8*;RGS4-Gao single=66.4*;RGS19-Gao conf=46.8*
O=c1[nH]c(=O)n(CCC2=CCCCC2)c(O)c1C=Nc1cccc(F)c1	96.7	102.0	12	113.5	57*	100.3
O=c1[nH]c(=O)n(Cc2ccco2)c(O)c1C=NCc1cccs1	95.0	96.6	13	95.0	32	95.7
Cn1cc(NC(=O)CCl)cn1	101.3	102.8	60	103.4	24	101.2
CCOC(=O)N1CCC(NC(=O)CCc2nc(C3=CCN(C)CC3)no2)CC1	109.5	101.1	23	189.7*[activator]	166*	124.9	RGS4-Gao HTS=124.9*
Cc1n[nH]c(C)c1CCN	104.8	101.7	16	102.2	59*	103.5
SMILES	RGS16-Gao	RGS8-Gao reg	GSH fluor	RGS7-Gao reg	Avidin bead fluor	RGS4-Gao reg	others
O=c1c2ccccc2nc(-c2ccco2)n1-c1ccccc1	112.5	106.0	125*	109.1	12	117.6
CN1OCC2Cn3c(nc4ccccc43)C21 (configuration not stated)	97.3	98.3	/	?	9	99.0
O=C1NC(=O)C2(Cc3ccccc3N3CCCC32)C(=O)N1 (configuration not stated)	87.2	94.5	32	99.6	8	100.8
Nc1ccccc1N=Cc1c(O)n(CCC2=CCCCC2)c(=O)[nH]c1=O	99.9	100.0	10	96.3	19	99.6
O=P(O)(O)C#Cc1ccccc1	95.2	96.7	261*	97.0	9	97.9
CCOC(=O)CC(NC(=O)C(Cc1ccc(N(CCCl)CCCl)cc1)NC(C)=O)C(=O)OCC (configuration not stated)	100.7	101.1	12	100.6	8	102.2
COc1cc(NC(=O)CN2C3CCC2CC(O)(c2cccnc2)C3)cc(OC)c1 (configuration not stated)	100.2	100.1	11	113.4	49*	104.0
c1ccc(CCn2nnnc2CN2CCC(n3nnc4ccccc43)CC2)cc1	433.9	161.1*[activator]	7	128.4	6	130.6	RGS4-Gao HTS=130.6*;Biotin-avidin=-1.2;RGS8-Gao confirm=104.8;RGS7-Gao single=104.9;RGS16-Gao conf=105.2;RGS4-Gao single=102.8;RGS19-Gao conf=106.2
CCOP(=O)(OCC)C(O)c1cccnc1 (configuration not stated)	113.4	109.1	/	?	81*	131.8
